# Results from PubChem BioAssay (EPA / NIEHS).
# Active and inactive are the calls of the source. The calls were made as follows: active = hit-call score of the fitted dose curve at least 0.9, where 1 is the maximum; inactive = score below 0.9.
# Assay: CCTE_Padilla_ZF_Score.Swim_bladder: CCTE's 144 Hour Post-fertilization zebrafish Assay Score for Swim Bladder Malformation, Padilla Lab (AID 2284408)
# Procedure: CCTE_Padilla_ZF_Phenotype_Score is a whole embryo, multiplexed assay using zebrafish ova exposed for 144 hours post fertilization on a 96-well plate.CCTE_Padilla_ZF_Score.Swim_bladder is one of one assay component(s) measured or calculated from the CCTE_Padilla_ZF_Phenotype_Score assay. It is designed to make measurements of zebrafish development as detected with brightfield microscopy of developing zebrafish embryos.Data from the assay component CCTE_Padilla_ZF_Score.Swim_bladder was analyzed into 1 assay endpoints. This assay endpoint, CCTE_Padilla_ZF_Score.Swim_bladder, was analyzed in the positive analysis fitting direction relative to DMSO as the negative control and baseline of activity. Using a type of viability reporter, gain-of-signal activity can be used to understand changes in developmentals as they relate to the whole embryo. To generalize the intended target to other relatable targets, this assay endpoint is annotated to the zebrafish development intended target family, where the subfamily is swim bladder morphogenesis.
# Zebrafish husbandry: Wild type adult zebrafish (Danio rerio; undefined outbred stock obtained from Aquatic Research Organisms, Hampton, NH, 03842) were housed in an AAALAC-approved animal facility at 28C with a 14:10 h light: dark cycle (lights on at 08:30 h). Adult fish (2-3 females per male; density = 15-20 adults per tank) were kept in one of several 9-liter (L) flow-through colony tanks (Aquaneering Inc., San Diego, CA). All adults in a colony tank were placed in a 2 L (static) breeding tank (Aquatic Habitats, Apopka, FL) one hour prior to light onset. Typically, adults from two to three colony tanks were mated on the same day. Two hours after light onset the adults were returned to the colony tank. All embryos were gathered from each breeder tank, pooled, and placed in a 28C water bath for 2 h, followed by two washes with 0.06% bleach (v/v) in 10% Hanks' Balanced Salt Solution (13.7 mM NaCl 0.54 mM KCl, 25 uM Na2HPO4, 130 uM CaCl2 100 um MgSO4 and 420 um NaHCO3,), hereafter referred to as Hanks' solution, for 5 min in order to remove any residual bacteria or fungi. Immediately following washing, the embryos were examined, and healthy embryos were separated from dead or unfertilized eggs and moved into fresh Hanks'. Chemical exposures: Zebrafish embryos were exposed in 96-well plates. Between 6- and 8-hours post fertilization (hpf), healthy embryos (with chorions) were transferred, one embryo per well, into 96 well (0.5 mL) microtiter plates (Cell Culture-Treated, Flat-Bottom Microplate 96 well [Corning Costar, Kennebunk, ME; Cat 09-761-145]) filled with 200 uL of Hanks' solution. A random number generator was used to assign the order in which the rows of embryos were plated in 96 well plates each week. After plating, the embryos were dosed with 0.8 uL of the chemical dosing solution then immediately sealed with AlumaSeal II (Excel Scientific Inc, Victorville, CA) to prevent volatilization of the chemicals, and then placed in a leakproof secondary container. These containers were placed in an incubator maintained on a 14:10 h light: dark cycle at 26C for rearing. On 5 dpf, live larvae were gently moved out of the plate with test chemicals and into a new 96 well mesh plate (Millipore Corp., Bedford, MA) with just the Hanks' solution. Once within the mesh well plate, the animals were rinsed with 400 uL of fresh Hanks' three times, and then the plates were covered with a non-adhesive material (Microseal A, BioRad, Hercules, CA), plate lid added, and then plate sides wrapped in Parafilm (PM992, Bermis Company, Neenah, WI), and returned to the incubator. […]
SMILES,AC50,outcome
FC(F)C(F)(F)COCC1CO1 (stereo not given),32.2 µM (active),–
C[Si](C)(C)C(F)(F)C(F)(F)C(F)(F)F,–,inactive
FC(F)=C(F)C(F)(F)C(F)(F)C(F)(F)C(F)(F)C(F)(F)C(F)(F)F,–,inactive
OC(O)(C(F)C(O)(O)C(F)(F)F)C(F)(F)F,32.1 µM (active),–
O=S(=O)(O)CCC(F)(F)C(F)(F)C(F)(F)C(F)(F)C(F)(F)C(F)(F)F,–,inactive
OCCC(F)(F)C(F)(F)C(F)(F)C(F)(F)F,–,inactive
O=C(Cl)C(F)(F)C(F)(F)C(F)(F)C(=O)Cl,–,inactive
FC(F)(F)C(F)(F)C(F)(F)C(F)(F)C(F)(F)C(F)(F)I,–,inactive
FC(F)(F)COC(OCC(F)(F)F)OCC(F)(F)F,–,inactive
NCC(F)(F)C(F)(F)C(F)(F)C(F)(F)F,–,inactive
